The list is not random: actives were taken first. Their share in the collection is about 19%.
MARV entry inh: blocks Marburg virus binding to or entry into cells | Marburg virus pseudotyped entry inhibition, cell reporter | Potency, µM (titrated, usually from 37.8 µM), for inactives: at the top dose activity change, negative = inhibition, hits mostly inhibitors | 1.8% of 300,000 active | AID 540276; calls by dose curve; tested in HEK293 cells; further: potency means the concentration at half of the fitted maximal effect; on the % scale 0 is the no-effect control and ±100 the full control effect
Shiga toxin inh: Shiga toxin inhibition. Vero cells, Shiga toxin protein synthesis inhibition reporter. inhibition, % at 38.7 µM. 9.2% of 290,000 active; in the data active means inhibition mostly above about 28%, no sharp cut-off; inactive means mostly below about 43%; further: 0% is about no effect
Lassa entry inh: inhibitors of Lassa virus binding or cell entry; Lassa virus pseudotype entry inhibition, cell reporter; Potency, µM (top dose mostly 37.9 µM), inactives show at the top dose activity change, negative = inhibition, usual class: inhibitors; 1.2% of 300,000 active; AID 540256; calls by dose curve; tested in HEK293 cells; further: potency means the concentration at half of the fitted maximal effect; on the % scale 0 is the no-effect control and ±100 the full control effect; nearly all actives have a fitted effect of over 50% in size
Pf growth 96h: P. falciparum growth inhibition at 96 hours; P. falciparum luciferase reporter growth, 96 h; Potency, µM (series often up to 28.7 µM), without a hit: top-dose activity change, negative = inhibition, most hits filed as inhibitors; 6.9% of 320,000 active; AID 504834; further: potency means the concentration at half of the fitted maximal effect; on the % scale 0 is the no-effect control and ±100 the full control effect
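96 h incubation, 37 C, 5% CO2, of luciferase-reporter P. falciparum-infected RBCs (2% hematocrit, 0.05% parasitemia final) with test compounds; endpoint luminescence.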
CHX counter: counter-screen hit for Shiga toxin inhibitors, cycloheximide | cell reporter, cycloheximide protein synthesis inhibition counterscreen | max response, % | 12% of 300,000 active | AID 2314; in the data active means max response mostly above about 13%, no sharp cut-off; inactive means mostly below about 14%; further: read at 38.3 µM for the half of the compounds with a filed dose; 0% is about no effect
Pf growth 48h: inhibits P. falciparum growth in the first generation, 48 h | P. falciparum luciferase growth in erythrocytes, 48 h | Potency, µM (series often up to 28.7 µM), without a hit: top-dose activity change, negative = inhibition, actives largely listed as inhibitors | 5.9% of 310,000 active; further: potency means the concentration at half of the fitted maximal effect; on the % scale 0 is the no-effect control and ±100 the full control effect
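First compound was added to culture medium, then infected red cells at 0.1% parasitemia and 2% hematocrit (final). After incubation at 37 C under 5% CO2, luciferase detection reagent was dispensed and light output recorded.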
An asterisk follows results filed as active; ? = inconclusive; · = not tested or not shown; [ ] = remark or other dose. Unless noted, the call rests on the fitted dose curve; in most records, active means well fitted inhibition curve with a large enough effect; inconclusive means small, poorly fitted or top-dose-only effect, or another doubt; inactive means no such curve, though single readings can be large or run the other way.

SMILES | MARV entry inh | Shiga toxin inh | Lassa entry inh | Pf growth 96h | CHX counter | Pf growth 48h
CCC(=NCCO)c1c(O)n(-c2ccc(Cl)cc2)c(=O)[nH]c1=O | -25.0% | 5.3 | 1.0% | -20.9% | -3.3 | 59.7%
O=C(c1cccc(C(F)(F)F)c1)N1CCC(O)(CS(=O)(=O)Cc2ccc(Cl)cc2)CC1 | 6.2% | -11.7 | -5.0% | ? | 0.6 | ?
CCOC(=O)c1cc(C(=O)OCC)c2ccccn2c1=O | 15.2% | -9.2 | 10.8% | -1.8%[5.75 µM] | -0.8 | 16.1%
CCC(c1nnnn1Cc1ccccc1)N(Cc1ccco1)Cc1cc2cc(OC)ccc2[nH]c1=O (centres undefined) | -21.2% | -10.6 | ? | -8.9% | -2.8 | ?
COc1ccc2[nH]c3c(NCCC4=CCCCC4)ncnc3c2c1 | 10µM* | 125.4* | ? | 3.7µM* | 32.9* | 2.9%
CC/C(C)=N\N=C\c1c(O)n(CC)c2cc(C3=NNC(=O)CC3)ccc12 | -9.8% | -2.5 | -22.6% | 10.4µM* | -1.3 | ?
CCc1c(O)nc(SCC(=O)Nc2nc3ccccc3s2)n(-c2ccc(C)cc2)c1=O | · | 93.2* | · | 135.9% | 45.2* | 94.6%
COc1cccc(-c2nc(CS(=O)(=O)CC(=O)NCCc3ccc(OC)cc3OC)c(C)o2)c1 | ? | -1.7 | ? | 5.4% | -3.4 | ?
COC(=O)c1ccc(OCC(=O)c2ccc(C)c(C)c2)cc1 | ? | 81.6* | 23.9% | -0.3% | 23.6* | 54.8%
COc1ccccc1-c1nnc(SC(C)C(=O)N2CCOCC2)o1 (centres undefined) | -18.8% | · | -3.0%[46.1 µM] | -2.3% | · | -1.6%
Cc1ccc(-c2noc(CCC(=O)Nc3ccc4c(c3)OCO4)n2)cc1 | ? | 18.6 | 26.1% | 2.33µM* | 1.6 | 23.0%
CCOC(=O)c1ccc(NC(=O)CCNS(=O)(=O)c2ccc3c(c2)oc(=O)n3C)cc1 | 12.8% | -5.6 | -3.0% | 28.0% | -0.7 | -13.6%
CCOC(=O)C(CC)Sc1cc(C)nc2ccc(OC)cc12 (centres undefined) | -8.5% | -16.0 | -0.5% | ? | 7.9 | ?
OC1CCN(c2cc(-c3ccccc3)nc3cc(-c4ccc(F)cc4)nn23)CC1 | -5.8%[46.1 µM] | -13.6 | -15.8%[46.1 µM] | 20.3% | -3.0 | ?
COc1ccc(OC)c(C2=NOC(C(=O)Nc3cccc(C(C)=O)c3)C2)c1 (centres undefined) | -7.4% | -7.2 | 0.6% | 9.28µM* | -2.8 | 20.3%
CCCSc1nc2cc(C)c(C)cc2n1CC(O)CO (centres undefined) | · | 78.1* | · | -25.9% | 21.4* | 0.0%
Cc1cc(NC(=O)CSc2nc3c([nH]c4ccccc43)c(=O)n2-c2cccc(C(F)(F)F)c2)no1 | ? | 6.0 | ? | 9.28µM* | -2.3 | 11.7µM*
c1ccc2sc(NC3=NCN(Cc4ccc5c(c4)OCO5)CN3)nc2c1 | -28.2% | -7.1 | 27.1% | 2.6% | -1.9 | -0.1%
O=C(NCc1ccc(Cl)c(Cl)c1)C1CCCC1 | 5.2%[46.1 µM] | · | 0.0% | · | · | ·
Cc1ccc(CNC(=O)CCS(=O)(=O)c2cc(Br)cc3c2N(C(=O)C2CC2)CC3)o1 | -0.3% | -22.4 | 3.9% | 11.7µM* | 5.9 | 2.62µM*
CC1(C)Cc2c(cnn2-c2ccc(F)cc2)C(NC(=O)c2cnccn2)C1 (centres undefined) | -7.3% | · | -6.1% | · | · | ·
CN(C(=O)c1cc2sccc2n1C)C1CCCCC1 | 1.3% | 99.1* | -0.1% | 2.62µM* | 42.3* | 78.7%
C=CCNc1nc(NC(C)(C)CO)nc(OCC)n1 | 9.4% | -1.9 | 5.9% | 7.38µM* | -0.5 | 3.9%
COc1ccc(C2=NOC(C(=O)NC3CCCCC3)C2)cc1OC (centres undefined) | -5.8% | 6.4 | 16.0%[14.3 µM] | 1.7% | -1.3 | 2.4%
Cc1ccc(Nc2nc(C(=O)NCC3CCCO3)cs2)cc1 (centres undefined) | 3.3% | 50.6* | · | -7.4% | 24.0* | 98.7%
SMILES | MARV entry inh | Shiga toxin inh | Lassa entry inh | Pf growth 96h | CHX counter | Pf growth 48h
O=C(Cc1cccs1)N/N=C/C=C\c1ccccc1[N+](=O)[O-] | 13.7%[46.1 µM] | 84.7* | ? | ? | 32.7* | 60.0%
c1ccc(Cn2nnnc2C(c2ccccc2)N2CCN(c3nc4ccccc4s3)CC2)cc1 (centres undefined) | 23.6% | 9.8 | -7.0% | -2.3% | -1.7 | 7.4%
CCOc1ccccc1N(CC(=O)Nc1ccccc1C(=O)O)S(C)(=O)=O | ? | 2.0 | -0.1% | ? | 1.3 | -25.7%
O=C1C=CCC(/C=C/c2ccccc2)O1 (centres undefined) | 8.2µM* | -13.1 | ? | 23.3% | -2.8 | 5.7%
O=C(CCn1nnc2ccccc21)OCC(=O)c1ccc(F)cc1 | 18.9%[46.1 µM] | -2.1 | 5.9% | -1.8% | -4.2 | 35.6%
Cc1c(Cl)ccc2c(C(=O)NC(C)c3ccncc3)cc(-c3ccncc3)nc12 (centres undefined) | · | 3.9 | · | -2.0% | -0.8 | 4.15µM*
CCOc1ccc2oc(=O)cc(CN3CCN(c4ccccc4OC)CC3)c2c1 | -0.1%[46.1 µM] | · | 15.0%[46.1 µM] | · | · | ·
CCOc1ccc(/C=N/NC(=O)c2cc3c(OC)cc(OC)cc3[nH]2)cc1OC | · | 1.4 | · | 0.928µM* | -0.5 | 1.65µM*
CCOC(=O)/C(=N\Nc1ccc(OC)cc1)c1csc(Nc2ccccc2)n1 | ? | 35.5 | -0.8% | 10.4µM* | 13.3 | ·
C/C(=N\Nc1ccccc1)c1cccc(N)c1 | 12.0% | 39.9 | ? | ? | 23.2* | 8.1%
O=C(Nc1cccc(F)c1)C1CCCN(S(=O)(=O)c2cnc[nH]2)C1 (centres undefined) | · | -7.4 | · | 9.28µM* | -9.7 | 16.3%
CCOc1ccc(-c2nnc3sc(-c4c(OC)cccc4OC)nn23)cc1 | 0.0% | · | · | · | · | ·
O=C(CCNS(=O)(=O)c1cccc2nsnc12)Nc1ccc2c(c1)OCCO2 | 4.9% | 42.5 | -3.1% | · | 23.5* | 10.9%
CN(CC(=O)Nc1ccc(Cl)c(C(F)(F)F)c1)C(=O)C1CC(=O)N(CCc2ccccc2)C1 (centres undefined) | ? | · | 7.5% | ? | · | ?
Cc1ccc(F)cc1NC(=O)c1sc2ncn(CC(=O)N3CCN(c4ccccn4)CC3)c(=O)c2c1C | · | -7.5 | · | 14.7µM* | -1.8 | 12.1%
COc1ccc(N(CC(=O)N/N=C(\C)c2ccc(C)cc2)S(=O)(=O)c2ccccc2)cc1 | 7.2%[46.1 µM] | -3.0 | -2.2% | 113.7% | -2.4 | ·
O=c1[nH]n(-c2ncnc3c2cnn3-c2ccccc2)c(=O)c2ccccc12 | -4.0% | 11.8 | -11.6% | 4.4% | -6.4 | 19.2%
COc1ccc(NC(=O)CSc2nccn2Cc2ccco2)cc1OC | · | 35.7* | -12.2%[46.1 µM] | 17.4% | 27.5* | 64.8%

Compound activity: PubChem BioAssay, National Center for Advancing Translational Sciences (NCATS)
